Experimental findings from PubChem BioAssay (NCI) are described below.

The panel holds about 83,000 compounds, 20% with a hit somewhere; the sample as a whole holds those more often.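 Values shown are percent growth following 48 h exposure of cells in 96-well plates to a single concentration of compound; below 10 was considered active.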 Values without a mark were called inactive. Activity calls are given as the source filed them.

For the test, the system named is LOX IMVI melanoma. Description: NCI-60 one-dose screen, 48 h (100 = growth as untreated, 0 = no growth, -100 = all killed). Conditions: 10 µM unless noted.
For the compound `Clc1ccccc1/C=C/c1nn2c(-c3ccncc3)nnc2s1`, the growth is 98.1%.

Turning to `COc1ccc(/C=N/Nc2nc(Nc3ccccc3)nc(Nc3ccc(S(N)(=O)=O)cc3)n2)cc1`, the growth was 52.5%.

In the case of `CS(=O)c1nccc(-c2c(-c3ccc(F)c(OCc4ccccc4)c3)nc3sccn23)n1` (configuration not stated), the growth is 81.7%.

As to `COc1ccc(-c2cc(-c3cccc4ccccc34)n3c(n2)nc2ccccc23)cc1`, the growth is 45.7%.

In the case of `COc1ccc2c(c1)c(-c1nn3c(=O)cc(-c4ccccc4)nc3s1)cn2C`, the growth is 37.9%.

As for `CC1(C)CC[C@]2(C(=O)N3CCCNCC3)CC[C@]3(C)C(=CC[C@@H]4[C@@]5(C)CCC(=O)C(C)(C)[C@@H]5CC[C@]43C)[C@H]2C1`, the growth is 97.2%.

On to `CCOC(=O)C1=C(C)Nc2nnc(Nc3ccccc3)n2C1c1ccccc1` (configuration not stated), for which the growth was 59.2%.

On to `Cc1nc(-c2cc3ccccc3c(N3CCN(C)CC3)n2)cs1`, for which the growth was 84.7%.

For `Nc1n[nH]c2cccc(C#Cc3cccc(NC(=O)c4cccc(OC(F)(F)F)c4)c3)c12`, the growth is 16.9%.

`COc1c([C@@H](CC(C)C)OC(C)=O)ccc2c1C(=O)OCc1cc(C)cc(O)c1O2`: the growth was 27.5%.

Turning to `O=C1CSC(=O)N1Cc1cc2ccccc2nc1Cl`, the growth is 97.4%.

As to `O=C1Nc2ccc(Cl)cc2/C1=C/c1ccc(OCc2ccc(Br)cc2F)cc1`, the growth was 92.7%.

With `COc1cc2oc(-c3cccc(NC(=O)c4cc(NC(=O)[C@H](C)N)ccc4Cl)c3)cc(=O)c2c(OC)c1OC`, the growth is 80.9%.

As for `COc1cc2oc(-c3cccc(NC(=O)c4cc(NC(=O)[C@H](C)NC(=O)OC(C)(C)C)ccc4C)c3)cc(=O)c2c(OC)c1OC`, the growth was 53.8%.

Consider `C/C(=C(/C)C1CC1CCN(C(=O)c1ccc([N+](=O)[O-])cc1)S(=O)(=O)c1ccc(C)cc1)C1CCCCC1` (configuration not stated), for which the growth is 93.9%.

For the compound `CN1CCN(c2nc(-c3cnc4ccccc4n3)cc3ccccc23)CC1`, the growth was 20%.

As for `CCNC(=O)Oc1ccc(/C(=C(/C)c2ccccc2)c2ccc(OCCN3CCCC3)cc2)cc1`, the growth was 18.4%.

As to `O=C(CSc1nnc(-c2cccs2)n1-c1ccccc1)Nc1ccc(F)cc1`, the growth was 97.9%.

Take `NS(=O)(=O)Oc1ccc2nc(Nc3ccc(F)c(F)c3)ccc2c1`: the growth was 85.3%.

With `COc1ccc([C@H]2[C@H](O)C(=O)N2c2cc(OC)c(OC)c(OC)c2)cc1O`, the growth is 17.1%.

For the compound `COc1cc(-c2nc(SCc3ccc(C)cc3)[nH]c(=O)c2C#N)ccc1OCc1ccccc1`, the growth was 114%.

On to `CCOC(=O)Nc1cccc(-n2cnc3cc(-c4ccc(O)cc4)ccc32)c1`, for which the growth was 41.2%.

As for `COc1cc(O)c2c(c1)[C@H]1O[C@@H]1C[C@H](O)[C@H](O)C(=O)/C=C\C[C@H](C)OC2=O`, the growth was 32.3%.

`CN1CCN(c2ccc(C(=O)/C=C/c3ccc(Cl)c(C(F)(F)F)c3)cc2)CC1`: the growth was 12.8%.

Take `Cc1ccccc1NC1CC(=O)N(c2ccc(Cl)cc2Cl)C1=O` (configuration not stated): the growth was 94.4%.

As to `C/C(=C(/c1ccc(O)cc1)c1ccc(OCCN(C)C)cc1)c1ccc(Cl)cc1`, the growth is -22.2% (active).

Consider `C=CCn1c(SCC(=O)Nc2cccc(C(=O)/C=C/c3ccc(Cl)cc3)c2)nc2ccccc2c1=O`, for which the growth was 77.9%.

Regarding `Cc1nn(-c2ccc(Br)cc2)c2nc(CCl)[nH]c(=O)c12`, the growth is -9.8% (active).

`Cc1cc2nc(C(Cl)Cl)nc(-c3ccco3)n2n1`: the growth is 93.4%.

Turning to `C=CCn1c(SCC(=O)c2ccc(OC)cc2)nnc1-c1ccc(OC)cc1`, the growth is 103%.

For `ClC(Cl)c1nc(-c2cccs2)n2nc(-c3ccccc3)cc2n1`, the growth is 83.5%.

For the compound `COc1cc2c3c(n(CCCNC4CCCCC4)c(=O)c2cc1OC)-c1cc2c(cc1C3=O)OCO2`, the growth was -76.7% (active).

As to `C#CCOc1ccc(/C=N/Nc2nc(-c3cc(Cl)ccc3Cl)cs2)cc1`, the growth was 97.7%.

On to `CS(=O)(=O)c1ccc2c(c1)c1c(n2S(=O)(=O)c2ccc(Cl)cc2)CCCC1`, for which the growth was 36.5%.

As for `CC(=O)NC(C)(C)C(=O)N1CCC[C@H]1C(=O)NC(C)(C)C(=O)N[C@@H](C)C(=O)NC(C)(C)C(=O)NC(C)(C)C(=O)N[C@@H](CCC(N)=O)C(=O)NC(C)(C)C(=O)N[C@H](C(=O)NC(C)(C)C(=O)NCC(=O)N[C@@H](CC(C)C)C(=O)NC(C)(C)C(=O)N1CCC[C@H]1C(=O)N[C@H](C(=O)NC(C)(C)C(=O)NC(C)(C)C(=O)N[C@@H](CCC(N)=O)C(=O)N[C@@H](CCC(N)=O)C(=O)N[C@H](CO)Cc1ccccc1)C(C)C)C(C)C`, the growth is 18.6% [4.25 µM].

For the compound `Cc1cn(-c2cc(NC(=O)c3cncc(C#Cc4cnc5ccc(O[C@@H]6CCOC6)nn45)c3)cc(C(F)(F)F)c2)cn1`, the growth was -75.7% (active).

Regarding `O=C(O)CNS(=O)(=O)c1ccc(Oc2ccc(S(=O)(=O)NCC(=O)O)cc2)cc1`, the growth is 99.8%.
